# From the supplement of paper PMC11417369
# In all, about 25,000 sequences were measured (“ln(normalized median fluorescence intensity)”: median about 9.7, highest 2% from about 11 on). This is one part of a sample in which the highest values are shown more often than they occur.
# Test system: PfAP2-HC AP2 domain (GST-tagged)
# Experiment: gcPBM binding intensity (ln(normalized median fluorescence intensity)); higher = stronger DNA binding
# How it was run: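 Each value is the highest Masliner-normalised natural-log median intensity across replicate spots of either orientation of a probe. The probes were primer-extended double-stranded 36-bp intergenic genomic sequences on an Agilent 4 × 180k array, alongside negative controls, exposed for 1 h to GST-tagged P. falciparum DNA-binding domains expressed in E. coli. Bound protein was picked up with Alexa488 anti-GST antibody and scanned at 488 nm.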
row,Sequence,gcPBM binding intensity (ln)
1,TTATAGAGCTTATTCACACATACATATGTATTTATA [CACACA_site5775],9.87
2,AAGTAAAAAAATAGCACACACACAAAAACACAGACA [CACACA_site4839],10.7
3,AATAGTAAAAGATATACACACACCAAAAAATATAAT [CACACA_site5293],10.3
4,TACAGATACAGATACACACACACACCGAAATAAATA [CACACA_site4865],11
5,AAATTCCACGAACACACACACATATAAATAAATAAA [CACACA_site6697],10.6
6,GGATATAACAAACACACACACACATATATATATATT [CACACA_site4141],11.2
7,AGGATACACGGACACACACACATATATATATATATA [CACACA_site4654],10.6
8,ATATATAATATTTATTGTACTATTTTATTTTTATAA [XGTACX_site705],9.62
9,ATAATTCATGTTTAGTGTACAAAAAATTAAAGCAAC [XGTACX_site8891],9.87
10,ATAAGAAAAAGACACACACACAAAAAAAAAAAAAAA [CACACA_site2828],10.2
11,TAAATTAAAAAAAATACACACACACCGACACATATA [CACACA_site9084],10.6
12,AGTATACACGAACACACACACACATATATAAATATA [CACACA_site6913],10.7
13,AAAACAAATAGACACGCACACAAAAAAAAAAAAAAA [CACACA_site801],10.3
14,AATCCTTACGGACACACACACACGAATAAATAAAAA [CACACA_site4422],11
15,GGCAACATTTGAAACACACACACATACAAACAAACA [CACACA_site3307],10.3
16,AAAAAATCACGACACACACACACACTAAAAAAAAAA [CACACA_site6792],11.3
17,CGTAGCCACACTAACACACACAAATATACACAATCA [CACACA_site7379],10.7
18,CAATTTATAAAGAAAACACACATATACCTATATACA [CACACA_site6710],9.85
19,TTGTTTCTTTTTTTTTGTACATATATATTGTATATT [XGTACX_site7602],9.89

row,Sequence,gcPBM binding intensity (ln)
1,AAAACAAAAGAATTCACACATATATATATATATATA [CACACA_site4777],10.2
2,TAAAACAGAATGAGGAGTACAAAAAGAAGAAAAGGG [XGTACX_site1246],9.83
3,TAAAAACCAAAGAAAAGTACAAATTTAAATGAGAAA [XGTACX_site7450],9.83
4,TATAAAAGGAAACACACACACATATATATATATATA [CACACA_site939],10.5
5,AAAAAAAAAAAAAACACACACACACGCATACAAAAT [CACACA_site6794],10.6
6,CATAAAAATTGAAGCACACACACAAAAGAAATACAA [CACACA_site1112],10.7
7,CAATCAAAGAAACACACACACACCTAAACATAAAAG [CACACA_site2756],11.7
8,TTCTTTAAAATATTATGTACACATTGCGAACAGTTT [XGTACX_site5418],9.76
9,AAAAAAAACAGACACACACACAAATATATAAAAATA [CACACA_site1172],10.6
10,CACTTAAAAAGCTAACGTACAAATACACATATATAA [XGTACX_site1851],9.66
11,CAAAAAAAATTATACACACACACACCGATATATATA [CACACA_site4719],11.1
12,ATGAATTTTTCTCTACAAAAGGATATAATAAAAATA [XGTACX_negctrl_site461],9.37
13,AAAACAAACAGACACACACACATATATATATATATA [CACACA_site3655],10.8
14,ATATAAAAAAATAATAAATAAATAAAAAGATTTCTT [XGTACX_negctrl_site110],9.65
15,ATTTGGCATAAACACACACACACACCCACCCACATA [CACACA_site8096],10.9
16,AAAAAAAAAAGACACACACACATATAAATATAAATA [CACACA_site6899],11.5
17,AAAAAAAAAAAAAAAAAAAAATATATATATATATAT [GTGCAC_negctrl_site426],9.47
18,AAAAAAAAAAGACACACACACATATTTATTTATATA [CACACA_site6484],10.4
19,TCATACTGTATATTTTGTACTTATATATATATTATA [XGTACX_site6136],10

row,Sequence,gcPBM binding intensity (ln)
1,TTTTAATTAAAACACACACACACATATATATATATA [CACACA_site2291],10.6
2,TCTATTTTTTATATGGTGCATTGTTCTTATTAATAT [GTGCAC_site9392],9.77
3,TTTATTCAAATATAATGTACTTTCTACAAATTCAAT [XGTACX_site8119],9.43
4,TTAAACAATTTAGACATACACACAAAAATAATATTA [CACACA_site385],9.87
5,GAAATAATTTCATATACACACATATACATACATACA [CACACA_site1358],9.95
6,CAACATTCGTATATCACACATTTGCATGTTGTCAAT [CACACA_site4470],9.78
7,TTTTATTATTTTTGTTGTACAGTATACTGTATGATT [XGTACX_site5359],9.69
8,TAAATATATAAATACACACACACCAAAGCAATAGAT [CACACA_site5605],10.5
9,AAAAAAAAAACAAATACACACGCACCCAAAAAAAAA [CACACA_site8166],10.2
10,AATAATACAAAAGTTCAACAAAAAAAAAAAAAAAAT [CACACA_negctrl_site952],9.75
11,AAGGAAATATAATATACACACATAAGTGTACTTCTA [CACACA_site6079],9.81
12,TACACAAAAATAAACACACACACATATATATATATA [CACACA_site1000],10.2
13,TATACCTATAGACACACACACATATAGATTTATATA [CACACA_site7124],11.1
14,GTTAATTGAAGATTCACACATAAATATATATATAAT [CACACA_site5482],9.61
15,GTCATATTAATATGTACACACATATTTATATTTATA [CACACA_site6798],9.83
16,CGCGCACCCAGACACACACACACACCGATATATATA [CACACA_site8687],10.9
17,AAGGTAAACGGACACACACACATACAAAAAAAAAAA [CACACA_site5961],11.3
18,CATATAAAAAGACACACACACACATATATATATATA [CACACA_site940],10.8
19,GACACCCATAAATATACACACGCACAACACAAAATA [CACACA_site8944],9.98
